# Data: the supplement of paper PMC7411640
# Structures can show the parent of a compound that is named as a salt.
# Test system: MDA-MB-468
# Test: phospho-S6 immunofluorescence (DAPI-normalised), per-plate z-score; higher = higher phospho-S6 signal (less pathway suppression)
# Settings: 24 h
# Procedure: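 GPCR-targeted compound library (MedChemExpress HY-L006) tested on MDA-MB-468 PTEN-null TNBC cells in 384-well plates at 0.1, 1 or 10 uM, combined with vehicle, GDC0941 450 nM or lapatinib 1 uM, for 24 h. Phospho-S6 (S240/244) immunofluorescence normalised to DAPI and expressed as a per-plate z-score; values are the mean of biological triplicates.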
SMILES,phospho-S6 immunofluorescence (z-score) (co-treatment: GDC0941 450 nM),phospho-S6 immunofluorescence (z-score) (co-treatment: lapatinib 1 uM),phospho-S6 immunofluorescence (z-score) (co-treatment: vehicle)
Cc1cccn2c(=O)c(-c3nnn[nH]3)cnc12 [Pemirolast (potassium)] (compound 10 µM),-0.3,-0.65,-1.33
N=C(N)NC(=O)Cc1c(Cl)cccc1Cl [Guanfacine (hydrochloride)] (compound 10 µM),0.64,0.23,0.38
CC1(C)O[C@@H]2C[C@H]3[C@@H]4CCC5=CC(=O)C=C[C@]5(C)[C@@]4(F)[C@@H](O)C[C@]3(C)[C@]2(C(=O)CO)O1 [Triamcinolone (acetonide)] (compound 10 µM),-1.69,1.39,-1.2
CC(C)C(=O)OCC(=O)[C@@]12O[C@H](C3CCCCC3)O[C@@H]1C[C@H]1[C@@H]3CCC4=CC(=O)C=C[C@]4(C)[C@H]3[C@@H](O)C[C@@]12C [Ciclesonide] (compound 10 µM),-3.85,0,-1.25
C[C@H](CCC(=O)O)[C@H]1CC[C@H]2[C@@H]3CC[C@@H]4C[C@H](O)CC[C@]4(C)[C@H]3C[C@H](O)[C@]12C [Deoxycholic acid] (compound 10 µM),0.02,0.6,-0.17
O=C1NCCN1CCN1CCC(c2cn(-c3ccc(F)cc3)c3ccc(Cl)cc23)CC1 [Sertindole] (compound 10 µM),-4.7,-6.25,-4.35
CC(=O)OCC(=O)NCCCOc1cccc(CN2CCCCC2)c1 [Roxatidine (Acetate Hydrochloride)] (compound 10 µM),0.24,0.32,0.91
CN1CCC(=C2c3ccccc3CCc3cccnc32)CC1 [Azatadine (dimaleate)] (compound 10 µM),0,0.29,-0.32
CC(C)NC[C@H](O)COc1ccc(CCOCC2CC2)cc1 [Levobetaxolol (hydrochloride)] (compound 10 µM),-0.39,-0.2,-0.19
Nc1nc2c(cnn2CCc2ccccc2)c2nc(-c3ccco3)nn12 (compound 10 µM),-0.2,1.51,3.1
CN(C)CC/C=C1/c2ccccc2COc2ccc(CC(=O)O)cc21 [Olopatadine (hydrochloride)] (compound 10 µM),0.01,0.08,-0.35
CCc1cc(-c2noc(-c3cc(OC)nc(C4CCCC4)c3)n2)cc(C)c1OC[C@@H](O)CO [Cenerimod] (compound 10 µM),-3.08,-4.72,-4.14
Oc1ccc(C2CNCCc3c2cc(O)c(O)c3Cl)cc1 (stereo not drawn) [Fenoldopam (mesylate)] (compound 10 µM),1.13,-0.01,0.83
COc1nc(C)nc(Cl)c1NC1=NCCN1 [Moxonidine] (compound 10 µM),0.49,0.68,0.7
O=C(Nc1ccc(Cl)cc1CN1C(=O)c2ccccc2C1=O)c1ccccc1O (compound 10 µM),-1.83,-0.3,-0.57
N=C(N)N/N=C/c1c(Cl)cccc1Cl [Guanabenz (Acetate)] (compound 10 µM),0.61,-0.12,-0.2
